In paper PMC4336329 (PLoS ONE, 2015):
About 14,000 (4.5%) of roughly 310,000 compounds showed an effect of 50% or more. The effect is printed as a negative number. This is one part of a sample in which strong results are shown more often than they occur.

Target: human ether-à-go-go-related gene (hERG) potassium channel (human, UniProt Q12809)
Experiment: primary screen, population patch clamp on CHO cells stably expressing hERG; higher = less effect of the substance
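Also: peak tail current of the secondary pulse compared with the same well before compound.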

human ether-à-go-go-related gene (hERG) potassium channel, sequence (Q12809 whole entry, looked up): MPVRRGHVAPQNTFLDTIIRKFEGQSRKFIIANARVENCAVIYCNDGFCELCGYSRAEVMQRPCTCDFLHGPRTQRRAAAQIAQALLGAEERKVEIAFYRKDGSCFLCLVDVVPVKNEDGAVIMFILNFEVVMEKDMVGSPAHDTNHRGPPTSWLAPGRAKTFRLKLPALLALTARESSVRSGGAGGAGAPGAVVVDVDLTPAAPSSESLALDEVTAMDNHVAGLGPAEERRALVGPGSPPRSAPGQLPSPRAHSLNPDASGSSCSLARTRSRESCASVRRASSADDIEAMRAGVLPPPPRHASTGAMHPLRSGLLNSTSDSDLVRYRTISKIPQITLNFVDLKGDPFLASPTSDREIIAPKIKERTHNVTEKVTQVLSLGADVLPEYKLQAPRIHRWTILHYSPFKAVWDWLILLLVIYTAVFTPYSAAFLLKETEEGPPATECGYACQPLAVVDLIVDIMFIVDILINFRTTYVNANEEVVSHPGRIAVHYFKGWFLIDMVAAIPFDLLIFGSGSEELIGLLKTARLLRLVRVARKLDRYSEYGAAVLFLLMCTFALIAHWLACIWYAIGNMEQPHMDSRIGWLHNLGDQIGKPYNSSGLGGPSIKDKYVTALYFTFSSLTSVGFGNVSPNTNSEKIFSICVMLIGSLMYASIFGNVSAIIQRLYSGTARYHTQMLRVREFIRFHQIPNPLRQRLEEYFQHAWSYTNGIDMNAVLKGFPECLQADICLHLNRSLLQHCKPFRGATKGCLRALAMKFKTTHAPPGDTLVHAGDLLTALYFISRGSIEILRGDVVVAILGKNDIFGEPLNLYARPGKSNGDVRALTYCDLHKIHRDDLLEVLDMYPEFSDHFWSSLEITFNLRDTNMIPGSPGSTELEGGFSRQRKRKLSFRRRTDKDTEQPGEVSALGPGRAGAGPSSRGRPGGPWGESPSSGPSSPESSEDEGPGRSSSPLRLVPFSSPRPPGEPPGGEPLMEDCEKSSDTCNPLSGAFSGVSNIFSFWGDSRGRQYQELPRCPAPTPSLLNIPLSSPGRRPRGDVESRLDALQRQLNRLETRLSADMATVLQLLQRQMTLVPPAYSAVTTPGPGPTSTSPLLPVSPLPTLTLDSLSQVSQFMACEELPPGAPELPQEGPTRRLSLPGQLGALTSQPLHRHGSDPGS

Row | Compound | hERG current change (%, negative = inhibition) at 10uM
1 | O=c1[nH]oc2cc(Cl)ccc12 | 11.3%
2 | Cc1ccccc1C(=O)Nc1ccnn1C1CCN(C2CCSCC2)CC1 | -49.5%
3 | O=C(c1cccc(C(F)(F)F)c1)C1CCCN(Cc2cccc(OCCO)c2)C1 (stereo not drawn) | -47.4%
4 | Cc1cc(SCC(=O)NCCN2C(=O)CSC2=O)nc2c(C)cccc12 | 0.207%
5 | CCCCN(CCCNC(=O)c1ccc(CS(=O)(=O)c2c(Cl)cccc2Cl)o1)Cc1ccccc1 | -66.1%
6 | COc1ccc([C@H]2CC(=O)C=C(c3cccc(CO)c3)C2)cc1 | -59.3%
7 | O=C(COc1ccc(Cl)cc1Cl)N/N=C1\CCCc2ccccc21 | 2.52%
8 | COc1cc(NC(=O)NCC2CCN(Cc3ccccc3C)CC2)cc(OC)c1OC | -2.71%
9 | Cc1ccc(O)c(C(CC(=O)N2CCCC2)c2ccccc2)c1 (stereo not drawn) | -18.9%
10 | CNc1cc(NS(=O)(=O)c2ccc(N)cc2)nc(NC)n1.Cl | -61.4%
11 | OCCC1CN(Cc2ccc(Oc3ncccn3)cc2)CCN1C1CCCCC1 (stereo not drawn) | -7.34%
12 | COc1ccc(-c2nc(CN3CCC(c4ccccc4)CC3)c(C)o2)cc1OC | -37.7%
13 | O=[N+]([O-])c1ccc(CSC2=NCCS2)cc1 | -15.3%
14 | CCOC(=O)C1C(=O)NC(N2CCN(CC)CC2)=NC1c1ccccc1 (stereo not drawn) | 16.8%
15 | Cn1c2ccccc2c(=O)c2cc(C#Cc3ccccn3)ccc21 | -0.776%
16 | O=C(O)c1cccn2c(=O)c3ccccc3nc12 | 13.1%
17 | Cc1ccc(-c2nc(CN(C)Cc3ccc4nccnc4c3)c(C)o2)s1 | -10.3%

Row | Compound | hERG current change (%, negative = inhibition) at 10uM
18 | COc1ccc(C(=O)Nc2ccc(Nc3ccccc3)cc2)cc1[N+](=O)[O-] | -37%
19 | Cn1cc(C(=O)OCC(=O)NC2CCCC2)c2ccccc21 | 7.9%
20 | CCOc1cccc(OCCCCn2ccnc2)c1 | -9.04%
21 | O=C(CCN1CCN(c2ccccc2)CC1)NNC(=O)Cc1ccccc1Cl | 5.76%
22 | N#CC(C(=O)NC1CC1)c1nc2ccccc2nc1N1CCN(C/C=C/c2ccccc2)CC1 (stereo not drawn) | -58.9%
23 | CC(=O)Nc1ccccc1C(=O)C(=O)Nc1cccc(C(=O)NCc2ccccc2)c1 | -32.6%
24 | O=C(c1ccc(Br)c([N+](=O)[O-])c1)N1CCN(Cc2ccccc2)CC1 | -61.2%
25 | CC(CN1CCCC1)OC(=O)C(c1ccccc1)c1ccccc1.Cl (stereo not drawn) | -42.2%
26 | COc1ccc(-c2[nH]ncc2CNC(C)CCn2cccn2)c(F)c1 (stereo not drawn) | -15.4%
27 | Cc1c(OC(C(=O)O)c2ccccc2)ccc2c1oc(=O)c1ccccc12 (stereo not drawn) | 17.3%
28 | Cc1ccc(-c2csc(N3CCN(CCCn4c(-c5ccncc5)nc5ccccc54)CC3)n2)cc1 | -32.4%
29 | Cn1nc(C(=O)Nc2ccccc2)c2c1-c1ccccc1S(=O)(=O)C2 | -0.138%
30 | CC(=O)CCc1c[nH]c2c(C(=O)O)cccc12 | 5.11%
31 | COc1ccc(NC(=O)CSc2nnc3n2CCCCC3)cc1 | 8.17%
32 | Cn1c(SCc2cccc([N+](=O)[O-])c2)nc2c(c1=O)SCC2 | -36.6%
33 | Cc1cccc(Nc2nc(-c3ccccn3)cs2)n1 | 12.9%
